Compound activity deposited in PubChem by several laboratories.
Compounds with a hit are over-represented: about 28% of the library has one in this group of screens.
CYP2C19 inh = blockers of cytochrome P450 2C19 activity – biochemical, luminescence, ADME assay, primary screen; P33261; CYP2C19 Supersomes, luciferin-H EGE luminescence, 30 min; inhibition, % at 5 µM; hit rate 21% among 96,000; AID 778, 2007;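 active = CYP2C19 inhibition above a set limit at 5 µM in the primary screen, cut at about 50% in these data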;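 note: plate controls were negative control wells for no effect and 2.5 mM tranylcypromine positive control for full effect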
CYP2C19 activ = human CYP2C19 activators, primary screen, biochemical, luminescence | Cytochrome P450 2C19 (Homo sapiens), P33261 | recombinant CYP2C19, luciferin-H EGE luminescence; hits give high values; 0 = fully inhibited enzyme, 1 = untreated enzyme | activation factor at 5 µM | 96,000 tested, under 10 active | AID 1025, 2008;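 active = activation factor of at least 2 at 5 µM in the primary screen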;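 note: 0 = wells with 2.5 mM tranylcypromine and 1 = vehicle-only wells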
D1 mod = D1 CRE-luciferase signal change, two-sided – cell-based, HEK293 D1, dopamine EC30, D1 allosteric modulator project, primary screen; D(1A) dopamine receptor (Homo sapiens), P21728; dopamine EC30 potentiation; actives deviate in either direction; B-score at 10 µM; hit rate 5.9% among 58,000;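 active = luminescence count or its row- and column-corrected plate score outside the 99.7% band of the plate's sample wells, on either side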
CYP2C9 activ = human CYP2C9 activators, primary screen, biochemical, luminescence. Cytochrome P450 2C9 (Homo sapiens), P11712. hit rate 1.4% among 96,000. recombinant CYP2C9, luciferin-H conversion; hits give high values; factor 1 = untreated enzyme, 0 = blocked. activation factor at 5 µM;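 active = activation factor of 2 or more for CYP2C9 at a 5 µM dose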;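 note: 0 = sulfaphenazole-blocked wells and 1 = vehicle-only wells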
DAT uptake mod = changed hDAT dopamine uptake under cocaine IC80, either direction, primary screen, cocaine antagonist project, cell-based, LLC-PK1 hDAT, [14C]-dopamine uptake, MLSMR. LLC-PK1 hDAT cells, [14C]-dopamine uptake with cocaine IC80; actives deviate in either direction. B-score at 10 µM. hit rate 1.3% among 110,000. AID 449768, 2010;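 active = Z score or B-score, a plate-position-corrected score, falls beyond the plate's 99.7% confidence bounds, in either direction; inactive = both scores lie inside the 99.7% bounds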;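 note: scored against the spread of the other compound wells on the same plate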
Target sequence (Q01959 whole entry, looked up): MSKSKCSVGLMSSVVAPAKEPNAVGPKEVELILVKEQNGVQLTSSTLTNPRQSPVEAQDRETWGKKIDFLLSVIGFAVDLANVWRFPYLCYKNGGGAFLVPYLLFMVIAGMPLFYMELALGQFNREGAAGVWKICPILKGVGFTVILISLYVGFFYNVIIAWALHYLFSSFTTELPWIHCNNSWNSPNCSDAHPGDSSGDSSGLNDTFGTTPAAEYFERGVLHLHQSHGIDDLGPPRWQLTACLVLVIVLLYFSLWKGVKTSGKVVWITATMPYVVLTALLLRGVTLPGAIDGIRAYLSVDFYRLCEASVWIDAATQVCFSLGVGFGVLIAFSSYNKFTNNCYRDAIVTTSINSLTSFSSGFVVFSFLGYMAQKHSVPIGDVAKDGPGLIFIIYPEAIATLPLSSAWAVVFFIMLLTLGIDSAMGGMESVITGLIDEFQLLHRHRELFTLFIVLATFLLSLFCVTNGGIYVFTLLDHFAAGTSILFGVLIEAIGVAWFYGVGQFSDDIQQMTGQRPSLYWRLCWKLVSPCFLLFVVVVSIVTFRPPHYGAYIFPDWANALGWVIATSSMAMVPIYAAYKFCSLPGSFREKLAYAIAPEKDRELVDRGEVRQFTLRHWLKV
CYP2C9 inh = blockers of cytochrome P450 2C9 activity – biochemical, luminescence, ADME assay, primary screen. hit rate 20% among 96,000. inhibition, % at 5 µM. CYP2C9 Supersomes, luciferin-H conversion. P11712;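 active = blocking of liver enzyme CYP2C9 beyond about 50% at 5 µM, limit read from the data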
The depositor's hits bear a star; x = no result shown.

SMILES | CYP2C19 inh | CYP2C19 activ | D1 mod | CYP2C9 activ | DAT uptake mod | CYP2C9 inh
CCOC(=O)c1sc(NC(=O)CSc2ccccn2)c(C#N)c1C | -11.9 | 1.1 | -0.158 | 1.1 | 0.248 | -7.7
C=CCn1cc(/C=N\NC(=O)c2cc3c(ccc4ccccc43)o2)c2ccccc21 | 17.3 | 0.8 | x | 0.4 | 1.51 | 62.0*
Cc1nn(Cc2ccccc2)c2c1C(c1cccnc1)C(C#N)=C(N)O2 (stereo not drawn) | 26.1 | 0.7 | x | 0.7 | -1.29 | 25.9
O=S(=O)(NCc1ccco1)c1cccc2cccnc12 | x | x | -0.551 | x | -0.0931 | x
O=C(Nc1ccc(Cl)cc1)c1ccc(-n2cccn2)c([N+](=O)[O-])c1 | -3.8 | 1 | x | 1.2 | 0.00123 | -18.1
CCc1ccc(C(=O)CSc2n[nH]c(C)n2)cc1 | 88.8* | 0.1 | -0.216 | 0.6 | 0.579 | 35.1
CCOc1ccc(OCC)c(NC(=O)CN(c2ccc(C)cc2)S(=O)(=O)c2c(C)noc2C)c1 | 41.8 | 0.6 | 4.65* | 0.1 | -0.382 | 91.7*
COCCn1c(=N)c(C(=O)NCCc2ccccc2)cc2c(=O)n3cccc(C)c3nc21 | x | x | -0.091 | x | 0.628 | x
CCOC(=O)c1sc(NC(=O)c2cccnc2)c(C#N)c1C | -4.5 | 1 | x | 0.1 | -1.47 | 94.2*
CS(=O)(=O)N(Cc1nnc(-c2cccs2)o1)c1ccc(Cl)cc1F | 98.8* | 0 | -0.675 | 0.1 | -1.57 | 87.6*
Cc1cccc(N(C(=O)CCC(=O)Nc2cccnc2)C(C(=O)NC2CCCC2)c2ccncc2)c1 (stereo not drawn) | x | x | x | x | 0.13 | x
CC(C)CN1C(=S)SC(C)(C)C1n1oc(=O)n(-c2ccc(Cl)cc2)c1=O (stereo not drawn) | 66.2* | 0.3 | x | 0.1 | -0.225 | 88.0*
CCN(CC)CCN=C1CCCc2ccccc2N1 | 4.7 | 1 | -0.493 | 0.9 | 0.25 | 9.0
CCOc1ccccc1NC(=O)CN(c1ccc(C)cc1)S(=O)(=O)c1c(C)noc1C | 99.1* | 0 | 1.42 | 0 | 1.6 | 95.8*
CCN(CCC(=O)Nc1ccc(Br)c(C)c1)Cc1ccccc1 | 37.6 | 0.6 | x | 0.4 | 0.301 | 64.1*
C=CC[C@@H]1C=C(C)C[C@H](C)C[C@H](OC)[C@H]2O[C@@](O)(C(=O)C(=O)N3CCCC[C@H]3C(=O)O[C@H](/C(C)=C/[C@@H]3CC[C@@H](O)[C@H](OC)C3)[C@H](C)[C@@H](O)CC1=O)[C@H](C)C[C@@H]2OC | x | x | x | x | 0.919 | x
O=C(Cn1c(=O)oc2cc(S(=O)(=O)N3CCCC3)ccc21)N1CCCC1 | 8.6 | 0.9 | x | 0.8 | 0.758 | 20.5
CCOC(=O)Cn1c(C)nc2ccccc21 | 8.2 | 0.9 | 0.444 | 1.1 | 0.439 | -5.0
ONC(=Nc1ccc(Cl)cc1)c1ccccc1 | 91.2* | 0.1 | x | 0.8 | -9.65* | 23.7
CCOC(=O)CC1C(=O)NCCN1S(=O)(=O)c1cc(Cl)c(Cl)cc1Cl (stereo not drawn) | 61.5* | 0.4 | x | 1.2 | -0.457 | -20.9
O=C(c1ccc(Cl)cc1)N1CCC(O)(CSc2ccccc2)CC1 | 54.0* | 0.5 | x | 0.6 | 1.03 | 39.9
O=C(COc1cc(Cl)ccc1Cl)Nc1nnc(CC(=O)N2CCOCC2)s1 | -6.0 | 1.1 | 0.00782 | 0.8 | -0.302 | 20.2
COc1cc(C2C(C#N)=C(N)N(c3sc4c(c3C#N)CCCC4)C3=C2C(=O)CC(C)(C)C3)cc(OC)c1OC (stereo not drawn) | 30.2 | 0.7 | x | 0.8 | -0.307 | 18.0
Cc1ccc(OCC(=O)N/N=C\c2cn(C)c3ccccc23)c([N+](=O)[O-])c1 | 21.5 | 0.8 | x | 1.1 | -0.632 | -7.2
O=C1NC2(CCCCC2)Oc2ccccc21 | 24.0 | 0.8 | 0.895 | 1 | -0.105 | -4.0
O=C(CCn1nc(-c2ccc(Cl)cc2)ccc1=O)N1CCN(c2ccccn2)CC1 | 31.7 | 0.7 | 2.17 | 0.6 | x | 36.4
COc1ccc(S(=O)(=O)N2CCCC2C(=O)Nc2nc3c(s2)CCCC3)cc1 (stereo not drawn) | 39.8 | 0.6 | 0.328 | 0.2 | 0.0435 | 80.1*
Cc1c(Cl)cccc1-n1c(SCC(=O)NCc2ccccc2Cl)nnc1-c1ccncc1 | 93.6* | 0.1 | x | 0.2 | 1.56 | 80.6*
COc1ccc(C(C)NC(=O)c2ccccc2)cc1 (stereo not drawn) | 75.0* | 0.3 | x | 0.9 | -0.639 | 5.2
O=C(O)[C@@H](O)[C@H](O)C(=O)O | x | x | x | x | -0.00636 | x
